Several values for one entry are separate records, joined by “and”; a condition that tells them apart may be missing. Identical values can stand only once. More than one record can exist for a structure, and the calls need not agree. Activity calls are given as the source filed them. How the source made its calls: active means hit-call score of the fitted dose curve at least 0.9, where 1 is the maximum; inactive means score below 0.9.

A short description of this experiment: BSK_3C_SRB: Viability Assessment in the BioMAP Diversity Plus: 3C Assay (AID 2283023).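 Further: fitted both ways against DMSO so a hit may be signal rise or drop.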 The conditions noted are these: primary human endothelial cells (HUVEC). Here is the method:
BSK_3C is a cell-based, multiplexed-readout assay that uses umbilical vein endothelium, a human vascular primary cell, with measurements taken at 24 hours after chemical dosing in a 96-well plate.BSK_3C_SRB is an assay component measured in the BSK_3C assay. It measures 0.1% sulforhodamine related to cell death using Sulforhodamine staining technology.Data from the assay component BSK_3C_SRB was analyzed into 1 assay endpoint. This assay endpoint, BSK_3C_SRB, was analyzed with bidirectional fitting relative to DMSO as the negative control and baseline of activity. Using a type of viability reporter, gain or loss-of-signal activity can be used to understand changes in the signaling. Furthermore, this assay endpoint can be referred to as a primary readout, because this assay has produced multiple assay endpoints where this one serves a signaling function. To generalize the intended target to other relatable targets, this assay endpoint is annotated to the cell morphology intended target family, where the subfamily is cell conformation.
The levels of cell surface (or secreted, indicated by the prefix "s") biomarker endpoints were measured by ELISA. Overt cytotoxicity to cells in confluent adherent cultures (all systems other than the BT system) was assessed by measuring total protein levels using sulforhodamine B (SRB) staining in parallel cultures at the time of biomarker measurements, indicated as SRB endpoints. For proliferation assays for adherent cell types, individual cell types are cultured at sub-confluence and relative cell numbers quantified by SRB staining at time points optimized for each system (48 h: 3C and CASM3C systems; 72 h: BT and HDF3CGF systems; 96 h: SAg system). SRB was performed by staining cells with 0.1% SRB after fixation with 10% TCA and reading wells at 560 nm.Viability and proliferation of PBMC (T cells) was quantified by Alamar Blue reduction for the SAg and BT systems. For PBMC viability (referred to as PBMC Cytotoxicity within the assay endpoint names), cells were plated (75,000/well in a 96-well plate) and then chemical samples added for 1 h before addition of activators, SEB and TSST-1 (20 ng/mL final concentration each). Cells were incubated for 90 h. Then, Alamar Blue (20 uL/well) (Invitrogen, Cat DAL1100) was added for 6 h, and the plates were read with a fluorescence microplate reader at 546/580 nm (excitation/emission). For PBMC proliferation, cells were plated and activated as above but incubated for only 16 h prior to addition of Alamar Blue. Plates were read after 6 h.
For the compound `[2H]C1([2H])[n+]2ccccc2-c2cccc[n+]2C1([2H])[2H]`, the outcome was inactive.
Same read-out and setting: the result for `COC(=O)c1ccccc1S(=O)(=O)NC(=O)Nc1nc(C)nc(OC)n1` reads “inactive”.
On to `CCOCN(C(=O)CCl)c1c(C)cccc1CC`, for which the AC50 (as a rule, the concentration at which the activity in the assay is half-maximal) was 18.2 µM (active).
With `O=C(Nc1ccccc1)Nc1cnns1`, the result was inactive.
Same read-out and setting: the result for `O=C(O)CCCOc1ccc(Cl)cc1Cl` reads “inactive”.
Turning to `COP(=S)(OC)Oc1ccc([N+](=O)[O-])cc1`, the AC50 was 23 µM (active).
With `CNC(=O)Oc1cccc(N=CN(C)C)c1`, the outcome was inactive.
Turning to `Oc1cc(Cl)ccc1Oc1ccc(Cl)cc1Cl`, the AC50 is 10.8 µM (active) [middle of 4 runs].
As to `CCC(C)(NC(=O)c1cc(Cl)c(C)c(Cl)c1)C(=O)CCl` (stereo not given), the AC50 was 12.2 µM (active).
For `ClC1C(Cl)C(Cl)C(Cl)C(Cl)C1Cl` (stereo not given), the AC50 is 18.5 µM (active) and 28.3 µM (active) and 20 µM (active); the outcome was inactive.
With `C[C@H]1[C@H](c2ccc(Cl)cc2)SC(=O)N1C(=O)NC1CCCCC1`, the AC50 was 12.1 µM (active).
For `CCN(CC)C(=O)SCc1ccc(Cl)cc1`, the result was inactive.
Consider `CN1CSC(=S)N(C)C1`, for which the half-maximal activity concentration (AC50) was 20 µM (active).
Same read-out and setting: the result for `CC[C@H](C)[C@H]1O[C@]2(C=C[C@@H]1C)C[C@@H]1C[C@@H](C/C=C(\C)[C@@H](O[C@H]3C[C@H](OC)[C@@H](O[C@H]4C[C@H](OC)[C@@H](O)[C@H](C)O4)[C@H](C)O3)[C@@H](C)/C=C/C=C3\CO[C@@H]4[C@H](O)C(C)=C[C@@H](C(=O)O1)[C@]34O)O2` (tested in a mixture with another compound) reads 5.58 µM (active).
As for `OCCOc1ccccc1`, the outcome was inactive.
The same measure, in the same setting: next, `CNC(=O)/C=C(\C)OP(=O)(OC)OC`: “inactive”; `COC(=O)c1ccccc1CS(=O)(=O)NC(=O)Nc1nc(OC)cc(OC)n1`: “inactive”; `CCS(=O)(=O)c1cccnc1S(=O)(=O)NC(=O)Nc1nc(OC)cc(OC)n1`: “inactive”.
`CC(C)OC(=O)Nc1cccc(Cl)c1`: the outcome was inactive.
Take `CCCN(CCOc1c(Cl)cc(Cl)cc1Cl)C(=O)n1ccnc1`: the AC50 was 32 µM (active).
Still for that read-out and setting: next, `CCc1ccc(C(=O)NN(C(=O)c2cc(C)cc(C)c2)C(C)(C)C)cc1`: 11.8 µM (active).
Take `CNC(=O)CSP(=S)(OC)OC`: the result was inactive.
With `CC(C)N(C(=O)COc1nnc(C(F)(F)F)s1)c1ccc(F)cc1`, the result was inactive.
As for `CCC(C)(C)C(=O)OC1=C(c2ccc(Cl)cc2Cl)C(=O)OC12CCCCC2`, the AC50 was 26.1 µM (active).
As to `N#Cc1c(Cl)c(Cl)c(Cl)c(C#N)c1Cl`, the half-maximal activity concentration (AC50) was 2.14 µM (active).
With `O=[N+]([O-])/N=C1\NCCN1Cc1ccc(Cl)nc1`, the outcome was inactive.
Same read-out and setting: next, `O=C1c2ccccc2C(=O)N1SC(Cl)(Cl)Cl`: “inactive”; `COc1cc(OC)nc(NC(=O)NS(=O)(=O)c2cc(NC=O)ccc2C(=O)N(C)C)n1`: “inactive”.
Take `O=S(=O)(O)C(F)(F)C(F)(F)C(F)(F)C(F)(F)C(F)(F)C(F)(F)C(F)(F)C(F)(F)F`: the AC50 was 31.5 µM (active) and 30.8 µM (active) and 26.7 µM (active); the outcome was inactive.
As to `O=C(O)C(F)(F)C(F)(F)C(F)(F)C(F)(F)C(F)(F)C(F)(F)C(F)(F)F`, the AC50 was 46.1 µM (active) and the outcome was inactive.
For `N#CN`, the outcome was inactive.
Same read-out and setting: next, `O=C(O)COc1ccc(Cl)cc1Cl`: “inactive”.
For the compound `O=S1OCC2C(CO1)C1(Cl)C(Cl)=C(Cl)C2(Cl)C1(Cl)Cl` (stereo not given), the concentration at half-maximal activity (AC50) is 20 µM (active).
Take `Cc1[nH]c(=O)n(C(C)(C)C)c(=O)c1Cl`: the result was inactive.
For the compound `CC(C)(C)C(O)/C(=C\c1ccc(Cl)cc1Cl)n1cncn1` (stereo not given), the AC50 is 27.8 µM (active).
Consider `O=C(NC(=O)c1c(F)cccc1F)Nc1ccc(OC(F)(F)C(F)OC(F)(F)F)c(Cl)c1` (stereo not given), for which the result was inactive.
Same read-out and setting: next, `CCOc1nc(NC)nc(NC(=O)NS(=O)(=O)c2ccccc2C(=O)OC)n1`: “inactive”.

The values are drawn from PubChem BioAssay (EPA / NIEHS).
